How the values were obtained:
[1] = biological target: T1, Inhibitor of nuclear factor kappa-B kinase subunit epsilon (Homo sapiens) (UniProt Q14164); details: at 1 µM;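 note: reported values are averaged percent inhibition figures against human IKKε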
T1 sequence (whole entry): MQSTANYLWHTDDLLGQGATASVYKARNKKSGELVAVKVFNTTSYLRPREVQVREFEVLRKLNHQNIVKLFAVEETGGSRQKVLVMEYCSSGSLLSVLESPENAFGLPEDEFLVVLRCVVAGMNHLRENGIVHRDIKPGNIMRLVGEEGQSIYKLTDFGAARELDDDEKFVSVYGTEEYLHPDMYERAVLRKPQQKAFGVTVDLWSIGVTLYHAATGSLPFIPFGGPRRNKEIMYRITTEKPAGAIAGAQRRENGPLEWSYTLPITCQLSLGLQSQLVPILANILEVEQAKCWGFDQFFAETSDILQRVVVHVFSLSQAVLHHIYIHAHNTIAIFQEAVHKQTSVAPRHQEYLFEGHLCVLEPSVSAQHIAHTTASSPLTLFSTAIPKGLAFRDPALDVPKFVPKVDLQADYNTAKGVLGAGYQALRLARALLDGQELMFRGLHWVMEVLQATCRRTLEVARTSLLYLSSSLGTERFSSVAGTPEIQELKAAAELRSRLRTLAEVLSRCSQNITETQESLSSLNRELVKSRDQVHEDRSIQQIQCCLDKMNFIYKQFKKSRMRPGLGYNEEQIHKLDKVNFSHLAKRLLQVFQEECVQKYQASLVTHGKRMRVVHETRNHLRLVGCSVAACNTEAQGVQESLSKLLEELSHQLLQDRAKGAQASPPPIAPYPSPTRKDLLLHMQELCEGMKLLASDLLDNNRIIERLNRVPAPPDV

[2] = biological target: T2, Serine/threonine-protein kinase Nek1 (Homo sapiens) (UniProt Q96PY6); details: at 0.1 µM
T2 sequence (whole entry): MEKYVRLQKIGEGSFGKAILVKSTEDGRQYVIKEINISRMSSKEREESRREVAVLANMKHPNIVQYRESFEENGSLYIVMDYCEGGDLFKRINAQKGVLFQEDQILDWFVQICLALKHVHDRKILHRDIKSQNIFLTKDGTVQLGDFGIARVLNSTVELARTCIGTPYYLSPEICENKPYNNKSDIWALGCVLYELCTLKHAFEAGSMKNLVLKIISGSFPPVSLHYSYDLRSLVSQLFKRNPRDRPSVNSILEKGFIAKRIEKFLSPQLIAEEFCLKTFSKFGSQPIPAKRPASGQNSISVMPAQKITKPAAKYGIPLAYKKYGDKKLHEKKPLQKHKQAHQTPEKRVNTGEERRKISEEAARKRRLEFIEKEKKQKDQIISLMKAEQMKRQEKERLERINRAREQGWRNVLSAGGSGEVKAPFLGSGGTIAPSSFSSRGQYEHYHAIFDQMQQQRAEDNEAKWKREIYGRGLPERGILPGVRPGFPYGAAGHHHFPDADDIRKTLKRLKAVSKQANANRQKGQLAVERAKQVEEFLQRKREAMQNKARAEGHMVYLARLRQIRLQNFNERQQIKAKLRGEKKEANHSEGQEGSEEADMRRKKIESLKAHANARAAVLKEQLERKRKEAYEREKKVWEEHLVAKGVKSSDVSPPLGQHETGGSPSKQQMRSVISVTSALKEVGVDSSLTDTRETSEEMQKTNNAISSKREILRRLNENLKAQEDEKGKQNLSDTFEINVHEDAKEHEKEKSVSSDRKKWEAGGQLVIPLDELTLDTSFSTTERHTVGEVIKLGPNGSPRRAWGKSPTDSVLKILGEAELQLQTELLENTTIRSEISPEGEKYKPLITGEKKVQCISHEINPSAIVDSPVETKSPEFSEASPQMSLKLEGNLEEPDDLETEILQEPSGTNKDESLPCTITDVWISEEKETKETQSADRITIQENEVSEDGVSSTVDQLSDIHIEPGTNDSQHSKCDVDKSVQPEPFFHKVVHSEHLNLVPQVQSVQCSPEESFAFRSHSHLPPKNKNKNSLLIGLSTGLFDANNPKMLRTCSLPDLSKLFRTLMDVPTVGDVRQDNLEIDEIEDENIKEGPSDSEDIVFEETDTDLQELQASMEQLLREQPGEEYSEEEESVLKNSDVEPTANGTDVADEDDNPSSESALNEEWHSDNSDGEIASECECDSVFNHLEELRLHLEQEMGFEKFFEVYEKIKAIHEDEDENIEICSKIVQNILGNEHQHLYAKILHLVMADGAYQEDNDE

[3] = biological target: T2, Serine/threonine-protein kinase Nek1 (Homo sapiens); details: at 1 µM
[4] = biological target: T3, Serine/threonine-protein kinase Nek2 (Homo sapiens) (UniProt P51955); details: at 0.1 µM
T3 sequence (whole entry): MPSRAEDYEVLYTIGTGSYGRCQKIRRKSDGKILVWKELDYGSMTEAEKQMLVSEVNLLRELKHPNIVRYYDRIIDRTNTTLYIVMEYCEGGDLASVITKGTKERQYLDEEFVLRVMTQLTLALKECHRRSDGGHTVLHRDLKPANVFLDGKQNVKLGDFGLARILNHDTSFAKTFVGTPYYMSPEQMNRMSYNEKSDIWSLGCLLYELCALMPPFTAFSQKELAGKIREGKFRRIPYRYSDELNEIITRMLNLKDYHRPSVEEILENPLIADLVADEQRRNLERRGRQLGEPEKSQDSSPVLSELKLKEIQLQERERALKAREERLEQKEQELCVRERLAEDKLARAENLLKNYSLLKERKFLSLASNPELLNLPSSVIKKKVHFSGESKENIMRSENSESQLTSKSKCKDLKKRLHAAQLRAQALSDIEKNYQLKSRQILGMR

[5] = biological target: T3, Serine/threonine-protein kinase Nek2 (Homo sapiens); details: at 1 µM
[6] = biological target: Serine/threonine-protein kinase Nek6 (Homo sapiens) (UniProt Q9HC98); details: at 0.1 µM
Serine/threonine-protein kinase Nek6 (Homo sapiens), sequence (Q9HC98 whole entry): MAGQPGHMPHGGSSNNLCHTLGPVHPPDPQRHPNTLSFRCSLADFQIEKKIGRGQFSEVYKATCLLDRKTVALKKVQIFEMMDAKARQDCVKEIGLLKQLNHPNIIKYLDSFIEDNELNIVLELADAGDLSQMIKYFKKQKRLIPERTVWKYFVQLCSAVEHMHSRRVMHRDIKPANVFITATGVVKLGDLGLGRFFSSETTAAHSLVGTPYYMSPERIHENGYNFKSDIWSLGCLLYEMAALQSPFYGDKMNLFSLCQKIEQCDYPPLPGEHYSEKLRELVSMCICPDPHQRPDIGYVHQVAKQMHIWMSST

[7] = biological target: Serine/threonine-protein kinase Nek6 (Homo sapiens) (UniProt Q9HC98); details: at 1 µM
[8] = biological target: Serine/threonine-protein kinase Nek7 (Homo sapiens) (UniProt Q8TDX7); details: at 0.1 µM
Serine/threonine-protein kinase Nek7 (Homo sapiens), sequence (Q8TDX7 whole entry, looked up): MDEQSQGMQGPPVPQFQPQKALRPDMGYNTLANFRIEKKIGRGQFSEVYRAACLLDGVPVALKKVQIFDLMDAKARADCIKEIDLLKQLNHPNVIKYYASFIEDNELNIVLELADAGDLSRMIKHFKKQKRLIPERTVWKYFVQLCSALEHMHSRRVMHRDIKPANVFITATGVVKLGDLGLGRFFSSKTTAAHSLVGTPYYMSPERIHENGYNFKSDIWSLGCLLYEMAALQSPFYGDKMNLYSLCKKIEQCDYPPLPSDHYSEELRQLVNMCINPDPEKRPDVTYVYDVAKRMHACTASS

[9] = biological target: Serine/threonine-protein kinase Nek7 (Homo sapiens) (UniProt Q8TDX7); details: at 1 µM
[10] = biological target: T4, Serine/threonine-protein kinase Nek9 (Homo sapiens) (UniProt Q8TD19); details: at 0.1 µM
T4 sequence (whole entry): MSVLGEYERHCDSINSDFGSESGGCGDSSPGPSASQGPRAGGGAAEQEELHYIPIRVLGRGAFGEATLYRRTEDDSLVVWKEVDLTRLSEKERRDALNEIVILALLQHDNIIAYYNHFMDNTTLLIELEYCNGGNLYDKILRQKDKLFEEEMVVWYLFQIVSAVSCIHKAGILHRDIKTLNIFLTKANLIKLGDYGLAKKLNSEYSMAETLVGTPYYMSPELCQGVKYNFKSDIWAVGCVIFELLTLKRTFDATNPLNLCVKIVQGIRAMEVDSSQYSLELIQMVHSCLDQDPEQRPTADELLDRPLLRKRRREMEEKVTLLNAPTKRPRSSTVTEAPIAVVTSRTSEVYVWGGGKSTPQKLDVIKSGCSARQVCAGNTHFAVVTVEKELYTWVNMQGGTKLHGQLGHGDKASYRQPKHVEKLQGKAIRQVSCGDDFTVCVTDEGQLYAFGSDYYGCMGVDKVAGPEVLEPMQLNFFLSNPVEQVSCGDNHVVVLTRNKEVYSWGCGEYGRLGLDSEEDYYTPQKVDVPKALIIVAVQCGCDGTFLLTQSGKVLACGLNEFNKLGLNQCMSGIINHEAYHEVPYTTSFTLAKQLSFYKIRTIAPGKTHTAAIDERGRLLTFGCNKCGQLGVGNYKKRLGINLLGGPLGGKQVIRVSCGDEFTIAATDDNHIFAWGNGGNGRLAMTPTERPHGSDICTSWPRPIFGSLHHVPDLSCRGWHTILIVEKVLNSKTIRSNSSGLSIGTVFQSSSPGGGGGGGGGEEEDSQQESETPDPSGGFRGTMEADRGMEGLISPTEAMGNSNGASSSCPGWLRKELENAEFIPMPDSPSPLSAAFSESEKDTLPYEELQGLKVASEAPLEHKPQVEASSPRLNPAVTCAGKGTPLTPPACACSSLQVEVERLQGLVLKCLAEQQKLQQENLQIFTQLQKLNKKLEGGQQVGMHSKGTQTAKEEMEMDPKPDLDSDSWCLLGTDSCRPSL

[11] = biological target: T4, Serine/threonine-protein kinase Nek9 (Homo sapiens); details: at 1 µM
[12] = biological target: Serine/threonine-protein kinase PLK1 (Homo sapiens) (UniProt P53350); details: at 0.1 µM
Serine/threonine-protein kinase PLK1 (Homo sapiens), sequence (P53350 whole entry): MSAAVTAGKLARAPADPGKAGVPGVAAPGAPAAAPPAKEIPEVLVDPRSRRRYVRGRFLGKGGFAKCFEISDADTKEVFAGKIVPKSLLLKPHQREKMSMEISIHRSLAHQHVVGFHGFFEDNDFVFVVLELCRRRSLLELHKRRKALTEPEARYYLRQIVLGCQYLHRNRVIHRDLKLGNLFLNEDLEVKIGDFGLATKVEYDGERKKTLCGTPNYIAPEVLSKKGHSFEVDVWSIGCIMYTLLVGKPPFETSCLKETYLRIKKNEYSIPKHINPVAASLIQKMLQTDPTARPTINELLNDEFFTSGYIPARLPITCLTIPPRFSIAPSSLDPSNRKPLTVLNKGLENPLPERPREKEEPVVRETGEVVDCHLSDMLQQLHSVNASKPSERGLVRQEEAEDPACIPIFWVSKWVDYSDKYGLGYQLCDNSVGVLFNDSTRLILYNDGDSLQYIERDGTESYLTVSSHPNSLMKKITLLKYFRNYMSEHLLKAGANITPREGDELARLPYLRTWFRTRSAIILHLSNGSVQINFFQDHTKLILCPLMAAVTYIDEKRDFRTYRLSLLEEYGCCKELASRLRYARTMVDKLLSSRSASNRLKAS

[13] = biological target: Serine/threonine-protein kinase PLK1 (Homo sapiens) (UniProt P53350); details: at 1 µM
[14] = biological target: T5, Dual specificity protein kinase TTK (Homo sapiens) (UniProt P33981); details: at 0.1 µM
T5 sequence (whole entry): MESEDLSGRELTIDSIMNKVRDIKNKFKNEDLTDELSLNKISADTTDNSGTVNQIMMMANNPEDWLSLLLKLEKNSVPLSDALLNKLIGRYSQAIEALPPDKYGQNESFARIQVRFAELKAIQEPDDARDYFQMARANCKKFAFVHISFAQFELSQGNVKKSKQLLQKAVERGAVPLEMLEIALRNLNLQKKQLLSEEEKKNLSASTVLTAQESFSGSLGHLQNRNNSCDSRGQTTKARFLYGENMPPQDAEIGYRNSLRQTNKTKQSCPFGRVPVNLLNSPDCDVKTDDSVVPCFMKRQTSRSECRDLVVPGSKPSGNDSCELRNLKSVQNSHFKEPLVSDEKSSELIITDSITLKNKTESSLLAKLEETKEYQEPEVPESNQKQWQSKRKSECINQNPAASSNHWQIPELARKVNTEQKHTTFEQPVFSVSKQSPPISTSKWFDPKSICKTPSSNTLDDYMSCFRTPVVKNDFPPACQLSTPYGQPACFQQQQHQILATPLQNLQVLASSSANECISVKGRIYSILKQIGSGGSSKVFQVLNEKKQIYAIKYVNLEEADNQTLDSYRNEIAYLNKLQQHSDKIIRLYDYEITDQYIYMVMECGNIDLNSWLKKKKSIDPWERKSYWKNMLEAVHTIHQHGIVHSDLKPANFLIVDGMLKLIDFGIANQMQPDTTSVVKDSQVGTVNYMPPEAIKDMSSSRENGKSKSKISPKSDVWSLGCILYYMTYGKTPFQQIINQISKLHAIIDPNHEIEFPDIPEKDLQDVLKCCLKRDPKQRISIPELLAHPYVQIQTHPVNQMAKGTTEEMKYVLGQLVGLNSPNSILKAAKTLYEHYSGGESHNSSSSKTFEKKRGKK

[15] = tested on: T6, Receptor-type tyrosine-protein kinase FLT3 (Homo sapiens), P36888 [D835Y]; details: at 1 µM
T6 sequence (whole entry): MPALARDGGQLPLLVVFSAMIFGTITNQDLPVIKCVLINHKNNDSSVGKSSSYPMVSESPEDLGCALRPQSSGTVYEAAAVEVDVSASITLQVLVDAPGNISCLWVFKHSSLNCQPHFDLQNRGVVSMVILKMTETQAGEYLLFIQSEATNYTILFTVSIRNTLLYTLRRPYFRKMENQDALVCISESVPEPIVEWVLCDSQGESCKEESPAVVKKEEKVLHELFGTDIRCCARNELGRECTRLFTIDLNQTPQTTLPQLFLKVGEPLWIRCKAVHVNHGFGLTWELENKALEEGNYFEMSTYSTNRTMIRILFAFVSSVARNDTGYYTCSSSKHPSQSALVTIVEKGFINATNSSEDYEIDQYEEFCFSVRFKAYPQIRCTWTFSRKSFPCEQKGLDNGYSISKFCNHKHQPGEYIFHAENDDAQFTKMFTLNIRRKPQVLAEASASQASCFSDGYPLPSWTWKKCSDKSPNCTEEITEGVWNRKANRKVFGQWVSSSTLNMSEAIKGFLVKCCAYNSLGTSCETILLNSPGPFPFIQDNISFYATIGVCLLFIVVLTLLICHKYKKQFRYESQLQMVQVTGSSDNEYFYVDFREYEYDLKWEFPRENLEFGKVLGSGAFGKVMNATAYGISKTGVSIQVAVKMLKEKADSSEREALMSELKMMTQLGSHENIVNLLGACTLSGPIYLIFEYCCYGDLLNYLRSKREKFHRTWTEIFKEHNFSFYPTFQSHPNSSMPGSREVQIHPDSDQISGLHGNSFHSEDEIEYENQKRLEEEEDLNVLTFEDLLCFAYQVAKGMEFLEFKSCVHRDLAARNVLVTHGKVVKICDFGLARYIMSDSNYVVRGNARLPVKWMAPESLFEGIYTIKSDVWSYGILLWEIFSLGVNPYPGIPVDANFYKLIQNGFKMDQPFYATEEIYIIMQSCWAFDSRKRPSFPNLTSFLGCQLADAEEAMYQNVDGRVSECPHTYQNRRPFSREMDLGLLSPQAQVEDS

[16] = biological target: Vascular endothelial growth factor receptor 3 (Homo sapiens) (UniProt P35916); details: at 0.1 µM
Vascular endothelial growth factor receptor 3 (Homo sapiens), sequence (P35916 whole entry): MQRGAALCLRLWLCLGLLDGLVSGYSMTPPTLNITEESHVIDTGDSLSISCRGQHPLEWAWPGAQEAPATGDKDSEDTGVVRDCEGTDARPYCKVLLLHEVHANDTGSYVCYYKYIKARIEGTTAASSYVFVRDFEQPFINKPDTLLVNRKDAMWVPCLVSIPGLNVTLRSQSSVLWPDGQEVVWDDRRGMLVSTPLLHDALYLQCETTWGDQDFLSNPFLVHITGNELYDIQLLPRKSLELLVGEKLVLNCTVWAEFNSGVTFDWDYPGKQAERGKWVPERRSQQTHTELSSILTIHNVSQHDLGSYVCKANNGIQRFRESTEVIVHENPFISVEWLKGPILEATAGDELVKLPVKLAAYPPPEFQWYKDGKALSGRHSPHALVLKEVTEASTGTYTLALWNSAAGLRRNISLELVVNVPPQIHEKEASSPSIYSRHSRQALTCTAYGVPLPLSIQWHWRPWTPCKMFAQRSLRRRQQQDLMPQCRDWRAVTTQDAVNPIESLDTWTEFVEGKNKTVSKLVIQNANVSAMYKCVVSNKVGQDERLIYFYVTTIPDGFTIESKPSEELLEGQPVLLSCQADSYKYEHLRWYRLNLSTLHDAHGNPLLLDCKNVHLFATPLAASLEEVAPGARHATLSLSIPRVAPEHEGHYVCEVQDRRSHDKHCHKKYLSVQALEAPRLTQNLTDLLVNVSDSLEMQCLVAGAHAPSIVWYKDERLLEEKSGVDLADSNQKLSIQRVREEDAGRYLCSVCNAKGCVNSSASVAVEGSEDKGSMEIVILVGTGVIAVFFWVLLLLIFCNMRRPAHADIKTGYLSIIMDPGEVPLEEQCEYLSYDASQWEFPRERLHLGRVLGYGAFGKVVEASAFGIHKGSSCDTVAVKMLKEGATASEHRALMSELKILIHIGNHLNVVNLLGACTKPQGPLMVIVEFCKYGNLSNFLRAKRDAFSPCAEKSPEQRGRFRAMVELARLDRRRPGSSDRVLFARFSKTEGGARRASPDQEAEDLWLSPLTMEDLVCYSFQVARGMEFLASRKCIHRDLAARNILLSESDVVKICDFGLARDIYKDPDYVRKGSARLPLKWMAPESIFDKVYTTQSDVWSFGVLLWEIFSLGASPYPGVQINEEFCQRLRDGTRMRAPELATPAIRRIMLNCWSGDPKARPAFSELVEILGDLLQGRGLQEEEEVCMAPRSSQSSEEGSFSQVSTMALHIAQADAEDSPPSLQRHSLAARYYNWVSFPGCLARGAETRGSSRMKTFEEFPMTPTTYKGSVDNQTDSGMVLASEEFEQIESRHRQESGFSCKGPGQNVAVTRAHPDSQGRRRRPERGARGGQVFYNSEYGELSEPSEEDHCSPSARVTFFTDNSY

[17] = biological target: Vascular endothelial growth factor receptor 3 (Homo sapiens) (UniProt P35916); details: at 1 µM
[18] = biological target: Macrophage colony-stimulating factor 1 receptor (Homo sapiens) (UniProt P07333); details: at 0.1 µM
Macrophage colony-stimulating factor 1 receptor (Homo sapiens), sequence (P07333 whole entry): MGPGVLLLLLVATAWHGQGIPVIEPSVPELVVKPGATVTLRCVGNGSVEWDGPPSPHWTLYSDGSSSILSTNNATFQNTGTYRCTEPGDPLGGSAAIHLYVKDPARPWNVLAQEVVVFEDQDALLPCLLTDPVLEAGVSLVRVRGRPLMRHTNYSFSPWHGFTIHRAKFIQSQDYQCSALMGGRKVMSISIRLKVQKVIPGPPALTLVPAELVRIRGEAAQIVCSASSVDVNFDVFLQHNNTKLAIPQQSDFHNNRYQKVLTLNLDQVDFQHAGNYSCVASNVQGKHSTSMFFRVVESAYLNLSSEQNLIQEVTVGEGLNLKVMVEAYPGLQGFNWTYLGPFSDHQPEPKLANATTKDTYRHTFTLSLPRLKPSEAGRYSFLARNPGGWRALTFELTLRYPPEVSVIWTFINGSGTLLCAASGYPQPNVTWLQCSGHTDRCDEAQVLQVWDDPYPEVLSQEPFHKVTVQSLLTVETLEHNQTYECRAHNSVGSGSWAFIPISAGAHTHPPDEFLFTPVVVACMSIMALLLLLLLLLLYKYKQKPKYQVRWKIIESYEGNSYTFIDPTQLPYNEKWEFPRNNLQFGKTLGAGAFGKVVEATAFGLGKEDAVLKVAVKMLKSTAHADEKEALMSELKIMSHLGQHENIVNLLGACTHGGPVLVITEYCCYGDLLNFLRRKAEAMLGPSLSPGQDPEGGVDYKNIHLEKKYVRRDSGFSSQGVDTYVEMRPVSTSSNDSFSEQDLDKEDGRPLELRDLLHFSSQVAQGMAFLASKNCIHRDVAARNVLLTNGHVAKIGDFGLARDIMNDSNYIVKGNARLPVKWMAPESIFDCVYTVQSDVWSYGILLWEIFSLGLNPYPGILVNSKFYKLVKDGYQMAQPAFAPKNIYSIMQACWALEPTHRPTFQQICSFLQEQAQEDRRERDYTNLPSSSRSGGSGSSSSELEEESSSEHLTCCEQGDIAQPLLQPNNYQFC

[19] = biological target: Macrophage colony-stimulating factor 1 receptor (Homo sapiens) (UniProt P07333); details: at 1 µM
[20] = biological target: Tyrosine-protein kinase Fyn (Homo sapiens) (UniProt P06241); details: at 0.1 µM
Tyrosine-protein kinase Fyn (Homo sapiens), sequence (P06241 2-537 limits assumed): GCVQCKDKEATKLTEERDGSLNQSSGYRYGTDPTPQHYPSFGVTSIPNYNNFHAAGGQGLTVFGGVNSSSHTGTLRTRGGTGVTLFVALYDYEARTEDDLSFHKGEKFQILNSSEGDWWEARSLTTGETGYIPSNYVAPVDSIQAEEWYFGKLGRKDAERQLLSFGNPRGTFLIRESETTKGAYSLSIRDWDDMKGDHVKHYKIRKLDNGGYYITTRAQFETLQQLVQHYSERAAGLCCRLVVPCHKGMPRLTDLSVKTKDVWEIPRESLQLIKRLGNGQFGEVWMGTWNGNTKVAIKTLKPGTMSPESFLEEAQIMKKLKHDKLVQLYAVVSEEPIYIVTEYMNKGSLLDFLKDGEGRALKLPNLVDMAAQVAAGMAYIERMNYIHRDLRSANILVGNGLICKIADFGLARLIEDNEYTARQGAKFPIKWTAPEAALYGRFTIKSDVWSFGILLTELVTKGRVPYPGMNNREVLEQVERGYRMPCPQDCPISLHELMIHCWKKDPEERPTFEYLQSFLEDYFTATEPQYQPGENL

SMILES	inhibition [1]	inhibition [2]	inhibition [3]	inhibition [4]	inhibition [5]	inhibition [6]	inhibition [7]	inhibition [8]	inhibition [9]	inhibition [10]	inhibition [11]	inhibition [12]	inhibition [13]	inhibition [14]	inhibition [15]	inhibition [16]	inhibition [17]	inhibition [18]	inhibition [19]	inhibition [20]
CS(=O)(=O)CCNCc1nc(-c2ccc3ncnc(Nc4ccc(OCc5cccc(C(F)(F)F)c5)cc4)c3c2)cs1	2.82%	1.67%	3.9%	2.86%	0.5%	-0.59%	2.66%	1.6%	5.52%	3.06%	-0.39%	1.34%	3.51%	3.6%	4.19%	3.13%	2.21%	0.88%	8.87%	1.59%
Nc1nccc(-c2c(-c3ccc(F)cc3)nn3cc(C(F)(F)F)ccc23)n1	0.39%	-0.26%	-0.62%	0%	1.3%	0.29%	-2.61%	-1.44%	0.7%	0.57%	0.92%	2.53%	0.4%	1.73%	-4.89%	0.03%	-1.18%	-4.62%	7.32%	0.43%
CN(C)C(=O)O[C@@H]1CN[C@@H](C#Cc2cc3ncnc(Nc4ccc(OCc5cccc(F)c5)c(Cl)c4)c3s2)C1	-2.71%	1.22%	0.34%	2%	2.88%	0.28%	-0.53%	3.24%	2.3%	0.42%	5.37%	4.55%	3.19%	1.31%	-2.2%	-0.2%	0.49%	-1.87%	2.32%	1.01%
Cc1cc(Cl)cc2c1NC(=O)C2=NNc1ccc(S(N)(=O)=O)cc1	6.95%	1.58%	2.35%	2.49%	2.54%	0.31%	1.33%	1.91%	1.96%	3.08%	10.9%	6.15%	2.07%	4.88%	-4.47%	1.38%	1.06%	-2.64%	8.32%	0.94%

From ChEMBL document CHEMBL1961873, “Compounds: GSK PKIS; Assays: Nanosyn kinase panel” (2012)
